Unmarked numbers belong to inactive results.
System: Vero E6 infected with SARS-CoV-2
Assay: inhibition of SARS-CoV-2 cytopathic effect; higher = more antiviral protection, active = above 15
Conditions: 48 h

Structure (SMILES)	inhibition of SARS-CoV-2 cytopathic effect (1 nM)	inhibition of SARS-CoV-2 cytopathic effect (8.33 nM)	inhibition of SARS-CoV-2 cytopathic effect (100 nM)	inhibition of SARS-CoV-2 cytopathic effect (833.33 nM)	inhibition of SARS-CoV-2 cytopathic effect (10000 nM)
C=C[C@@]1(C)CC(=O)[C@]2(O)[C@@]3(C)[C@@H](O)CCC(C)(C)[C@@H]3[C@H](O)[C@H](OC(C)=O)[C@@]2(C)O1 [colforsin]	2%	2.29%	2.56%	-1.53%	0.905%
NC(=O)c1cn(Cc2c(F)cccc2F)nn1 [rufinamide]	2.25%	1%	2.89%	1.75%	3.51%
C=CCc1cc(OC)c(O)c(C(=O)NCCO)c1 [alibendol]	-1.08%	-1.21%	-0.53%	1.71%	-2.2%
O=C1CCC[C@@H]2[C@H]3C[C@@H](CN12)[C@@H]1CCCCN1C3 [lupanine]	2.64%	9.38%	5.68%	1.8%	-0.17%
C[C@]12C/C(=C/O)C(=O)C[C@@H]1CC[C@@H]1[C@@H]2CC[C@@]2(C)[C@H]1CC[C@]2(C)O [Oxymetholone]	0.88%	0.02%	1.73%	0.45%	1.57%
C=CCN1CCc2nc(N)sc2CC1 [talipexole]	-0.94%	1.41%	0.94%	-0.07%	-2.07%
CCCCCCCCCCOc1cc2c(O)c(C(=O)OCC)cnc2cc1OCC [decoquinate]	-0.9%	-0.75%	-1.59%	-0.59%	2.03%
C=C1CC/C=C(\C)CC[C@@H]2[C@@H]1CC2(C)C [g-caryophyllene]	1.74%	2.63%	-0.6%	1.24%	1.88%
O=C(O)c1cc2occc2[nH]1	-2.55%	-2.94%	-2.08%	-2.97%	-2.87%
Cn1cc(-c2ccncc2)c(-c2ccc(OCc3ccc4ccccc4n3)cc2)n1	-1.42%	1.25%	1.83%	16% (active)	52.4% (active)
CC(=O)Nc1ccc(OC[C@](C)(O)C(=O)Nc2ccc([N+](=O)[O-])c(C(F)(F)F)c2)cc1 [andarine]	-0.84%	-0.36%	-2.49%	-1.89%	-1.92%
N[C@@H](C(=O)O)c1ccc(C(=O)O)c(O)c1 (racemic) [4-carboxy-3-hydroxyphenylglycine-(RS)]	-0.15%	-0.33%	0.94%	-0.355%	-0.565%
O=C(Nc1c(-c2cccs2)nc2ccccn12)c1ccc(Cl)cc1	1.67%	-0.43%	-1.06%	1.78%	9.03%
COc1ccc(CN2C(=O)C(=O)c3cc(OC(F)(F)F)ccc32)cc1	-0.15%	1.14%	1.79%	1.75%	6.79%
N#Cc1c(Oc2ccc(F)c(NC(=O)Cc3cccc(C(F)(F)F)c3)c2)ccc2nc(NC(=O)C3CC3)sc12	0.58%	2.74%	2.56%	0.34%	-7.91%
Cc1nccn1CC1CCc2c(c3ccccc3n2C)C1=O (stereo not given) [ondansetron]	3.14%	0.05%	-1.38%	-1.32%	3.44%
CNCC[C@H](Oc1cccc2ccccc12)c1cccs1 [duloxetine]	-2.53%	-0.71%	0.92%	-2.04%	-6.87%
O=C(Nc1ccccc1)[C@]12C[C@H]1/C(=N\O)c1ccccc1O2	1.02%	3.35%	-0.61%	-0.42%	1.97%
O=c1c(-c2ccc(O)cc2)coc2cc(O)ccc12 [daidzein]	0.46%	0.3%	0.05%	-0.66%	-1.03%
Nc1nc(/C(=C/CC(=O)O)C(=O)N[C@@H]2C(=O)N3C(C(=O)O)=CCS[C@H]23)cs1 [ceftibuten]	0.43%	2.3%	2.51%	2.04%	1.92%

Structure (SMILES)	inhibition of SARS-CoV-2 cytopathic effect (1 nM)	inhibition of SARS-CoV-2 cytopathic effect (8.33 nM)	inhibition of SARS-CoV-2 cytopathic effect (100 nM)	inhibition of SARS-CoV-2 cytopathic effect (833.33 nM)	inhibition of SARS-CoV-2 cytopathic effect (10000 nM)
O=C(O)c1cc2cccc([N+](=O)[O-])c2[nH]1	-1.29%	0.14%	-0.8%	0.27%	1.27%
O=C(Nc1ccc(S(=O)(=O)Nc2ccccc2Cl)c(Cl)c1)c1ccccn1	0.59%	0.83%	-1.92%	2.48%	0.25%
N[C@@H]1[C@H]2CN(c3nc4c(cc3F)c(=O)c(C(=O)O)cn4-c3ccc(F)cc3F)C[C@@H]12 [trovafloxacin]	-8.03%	-6.09%	-4.83%	-0.82%	-1.33%
CNCc1ccc(C)c(NC(=O)c2ccc(Nc3nc(-c4ccccc4)c4ccccc4n3)cc2)c1	-4.56%	-2.52%	-1.92%	-1.96%	61.3% (active)
Cc1ccc(O)c([C@H](CCN(C(C)C)C(C)C)c2ccccc2)c1 [tolterodine]	2.11%	1.62%	1.96%	-3.34%	-2.67%
c1ccc2sc(SNC3CCCCC3)nc2c1 [N-cyclohexyl-2-benzothiazolesulfenamide]	2.74%	0.54%	-0.9%	-0.46%	-3.64%
O=C(O)/C=C/c1ccc(Cn2ccnc2)cc1 [ozagrel]	0.02%	3.28%	0.19%	0.75%	-0.91%
COc1cccc2c1C(=O)c1c(O)c3c(c(O)c1C2=O)C[C@@](O)(C(C)=O)C[C@@H]3O[C@H]1C[C@H](N)[C@H](O)[C@H](C)O1 [daunorubicin]	0.05%	0.64%	1.14%	4.26%	-16.6%
Cc1c(-c2cnccn2)ssc1=S [oltipraz]	1.51%	4.72%	3.49%	5.97%	0.75%
[O-][n+]1ccccc1[S-].[O-][n+]1ccccc1[S-].[Zn+2] [pyrithione-zinc]	1.44%	0.32%	1.01%	29.9% (active)	-21.9%
Oc1cc2c(cc1O)[C@H](Cc1cccc3ccccc13)NCC2	1.2%	-0.02%	-0.84%	-0.78%	-2.59%
N[C@@H]1CN(c2c(F)cc3c(=O)c(C(=O)O)cn([C@@H]4C[C@@H]4F)c3c2Cl)CC12CC2 [sitafloxacin]	-0.69%	-3.2%	-0.99%	-1.2%	5.19%
CC(C)(C)CC(C)(C)c1ccc(O)c(Cc2ccc(Cl)cc2Cl)c1 [clofoctol]	3.11%	0.06%	2.41%	3.05%	-0.97%
NCC(CC(=O)O)c1ccc(Cl)cc1 (stereo not given) [baclofen]	-0.225%	-1.56%	-2.14%	0.04%	-0.06%
CC(C)=CCC/C(C)=C/CC/C(C)=C/CC[C@]1(C)CCc2cc(O)cc(C)c2O1 [delta-tocotrienol]	0.39%	-1.44%	2.83%	7.95%	2.88%
CC[C@H](CC[C@@H](C)[C@H]1CC[C@H]2[C@@H]3CC=C4C[C@@H](O[C@@H]5O[C@H](CO)[C@@H](O)[C@H](O)[C@H]5O)CC[C@]4(C)[C@H]3CC[C@]12C)C(C)C [daucosterol]	0.22%	-0.23%	0.27%	0.28%	-1.86%
Cc1c(Cl)cccc1S(=O)(=O)Nc1nc(NCCc2ccccc2)nc2c1CN(Cc1ccccc1)CC2	5.62%	1.85%	0.14%	0.89%	-1.37%
Cc1cccc(C)c1NC(=O)CN1CCN(CCCC(c2ccc(F)cc2)c2ccc(F)cc2)CC1 [lidoflazine]	-2.3%	0.7%	0.47%	-1.87%	-10.2%
CCN1C(=O)CNc2ncc(-c3ccc(-c4nc[nH]n4)nc3C)nc21	2.11%	2.76%	2.06%	2.77%	-4.67%

Reference: the supplement of paper PMC13380429
